# Shn3 inh set2: inhibitors of Schnurri-3 3'UTR reporter in osteoblasts. Clone20 osteoblast Shn3 3'UTR firefly luciferase, 24 h. inhibition, % at 12.5 µM. hit rate 0.52% among 360,000;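 active = mean inhibition of at least 75% with every replicate also reaching 75%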;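 also: 0% = median of neutral control wells and 100% = pilot-screen positive control compound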
# NCOA2 inhibitor: inhibits human steroid receptor coactivator 2; AID 651957; HEK293 GAL4-SRC2 luciferase reporter, luminescence; inhibition, % at 9 µM; Q15596; hit rate 0.17% among 370,000;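 active = inhibition above the mean inhibition of all tested compounds plus 3 SD, set per campaign, cut at about 52% in these data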;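 also: 0% = DMSO treated cells and 100% = cells given Gossypol at 36 µM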
# LMP1 NFkB inh: reduces LMP1-driven NF-kappaB luciferase signal. LMP1-induced NF-kappaB luciferase reporter cells, luminescence. inhibition, % at 12.5 µM. hit rate 0.69% among 350,000. AID 504558; in the data active = inhibition above about 41%;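 also: 0% = neutral control wells and 100% = reference inhibitor control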
# LRH-1 inv ag: inverse agonists of human LRH-1 (NR5A2); HEK293T StAR-luciferase reporter, LRH-1 transfected, 24 h; inhibition, % at 3.6 µM; hit rate 0.13% among 360,000; AID 602396;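 active = inhibition above the mean inhibition of all tested compounds plus 3 SD, cut at about 73% in these data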;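 also: 0% = DMSO wells and 100% = reporter-only cells lacking LRH-1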
# Target sequence (O00482 whole entry, looked up): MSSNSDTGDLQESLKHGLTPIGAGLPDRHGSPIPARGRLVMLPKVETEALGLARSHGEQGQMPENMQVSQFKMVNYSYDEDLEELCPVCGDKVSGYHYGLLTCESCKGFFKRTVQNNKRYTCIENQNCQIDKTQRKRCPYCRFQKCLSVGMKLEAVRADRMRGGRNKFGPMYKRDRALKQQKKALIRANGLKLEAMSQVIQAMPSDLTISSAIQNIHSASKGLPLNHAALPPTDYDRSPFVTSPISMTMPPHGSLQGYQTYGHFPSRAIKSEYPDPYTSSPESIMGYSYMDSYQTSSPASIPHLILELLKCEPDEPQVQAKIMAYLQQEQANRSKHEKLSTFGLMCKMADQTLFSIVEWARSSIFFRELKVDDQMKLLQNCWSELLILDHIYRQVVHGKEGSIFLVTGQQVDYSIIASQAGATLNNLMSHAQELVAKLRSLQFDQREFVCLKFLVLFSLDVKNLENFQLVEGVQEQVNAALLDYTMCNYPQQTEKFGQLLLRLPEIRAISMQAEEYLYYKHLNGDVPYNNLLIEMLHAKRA
# NCOA3 inh: inhibits human SRC3 coactivator; Q9Y6Q9; HEK293 GAL4-SRC3 luciferase reporter, luminescence; inhibition, % at 3.6 µM; hit rate 0.17% among 360,000; AID 588352;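 active = inhibition above a per-campaign cutoff, the mean of all compounds plus 3 SD, cut at about 60% in these data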;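 also: 0% = DMSO-treated cells and 100% = gossypol-treated cells at 36 µM; higher means less SRC3-driven luciferase light from the GAL4 reporter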
# SRC1 inh: human NCOA1 inhibition | HEK293 GAL4-SRC1 luciferase reporter, luminescence | Q15788 | inhibition, % at 3.6 µM | hit rate 0.12% among 360,000;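 active = inhibition above the campaign mean plus 3 SD, with each screening campaign given its own cutoff, cut at about 60% in these data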;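 also: 0% = DMSO treated cells and 100% = gossypol at 36 µM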
# * = called active by the depositor; nt = not tested or not shown. The list is not random: actives were taken first. Their share in the collection is about 1.2%.
SMILES,Shn3 inh set2,NCOA2 inhibitor,LMP1 NFkB inh,LRH-1 inv ag,NCOA3 inh,SRC1 inh
CCC(C)[C@H](NC(=O)NCc1cccnc1)C(=O)OC (stereo partly specified),-14,-13,52*,17,3,-10
CCCCN(c1ccccc1)c1ncnc(N)c1[N+](=O)[O-],-15,57*,46*,24,63*,61*
Cc1ccc(NC(=O)OCCCN2C(=O)CCC23CCC(C)CC3)cc1C (stereo unspecified),nt,-30,nt,nt,nt,nt
O=C1CCCC2=C1[C@@]1(O[C@H]3C=CC=CN23)C(=O)N(c2ccccc2)c2ccccc21,nt,19,nt,nt,nt,nt
CCCCNC(=O)CCn1ccc2cc(S(=O)(=O)N3CCCC3)ccc21,30,10,1,-9,10,-7
Cc1ccc(Cn2cc(SCC(=O)Nc3nccs3)c3ccccc32)cc1,-23,2,-27,5,-30,-16
CCOC(=O)c1cn(CC(=O)Nc2cccc(Cl)c2)nn1,-5,-14,3,3,12,-20
S=C(NN=C(c1ccccc1)c1ccccn1)N(Cc1ccccn1)Cc1ccccn1,91*,23,63*,70,71*,66*
O=C1[C@@H](CCc2ccccc2)[C@@H]2c3ccccc3C=NN2[C@@H]2c3ccccc3C=NN12,nt,-17,nt,nt,nt,nt
CC1=C(C#N)C(C(F)(F)F)(C(F)(F)F)N=C(c2ccco2)N1,89*,-11,5,0,28,-15
CC(C)CNc1cccc2c1S(=O)(=O)N(Cc1cn(Cc3cccc(F)c3)nn1)Cc1ccccc1O2,nt,-3,nt,nt,nt,nt
O=C(CCN1C(=O)/C(=C/c2ccccc2Cl)SC1=S)Nc1ccccn1,-8,-1,-2,4,0,-6
CC(=O)N1C[C@@H](CO)[C@@H](N(C)C(=O)Nc2cccc3ccccc23)C[C@H]1c1ccccc1,nt,-6,nt,nt,nt,nt
Cc1ccc(S(=O)(=O)NCc2ccc(C(=O)N3CCN(c4ccc([N+](=O)[O-])cc4)CC3)cc2)cc1,90*,9,20,32,44,17
Cc1cc(NS(=O)(=O)c2ccc(NC(=O)Cc3ccccc3)cc2)no1,nt,-13,nt,nt,nt,nt
Cc1cc(C=C2C(=O)c3ccccc3C2=O)c(C)n1-c1ccccc1,21,3,13,-7,85*,2
CCN1CCN(Cc2ccc(NC(=O)c3cc(NC(=O)C(=O)c4c[nH]c5ccccc45)cc(OC)c3)cc2C(F)(F)F)CC1,33,-43,-35,8,-17,3
O=C(CSc1nnc(-c2ccc(Cl)cc2)n1Cc1ccco1)Nc1ccc(S(=O)(=O)Nc2nccs2)cc1,nt,14,nt,nt,nt,nt
COc1ccccc1NC1=C(N2CCCCC2)C(=O)c2ccccc2C1=O,5,nt,4,97*,80*,74*
O=C(CSc1nc2ccccc2[nH]1)NN=Cc1ccccc1C(=O)O,nt,-60,nt,nt,nt,nt
O=C(Nc1ccc(OC(F)(F)F)cc1)Nc1cccc([N+](=O)[O-])c1,52,-5,9,29,62*,-2
CCCCCCCCCCn1ccc(=N)cc1,75,26,29,86*,71*,48
CC1(C)C=Cc2c(ccc3c2OC[C@H](c2ccc(O)cc2O)C3)O1,-15,-45,-18,-68,-42,-50
C/C(=N\NC(=O)C(c1ccccc1)c1ccccc1)c1ccc(O)cc1,10,-5,11,9,-22,7
CN(C)CC/C=C1\c2ccccc2Sc2ccc(Cl)cc21,-24,-5,-6,-6,3,-2
SMILES,Shn3 inh set2,NCOA2 inhibitor,LMP1 NFkB inh,LRH-1 inv ag,NCOA3 inh,SRC1 inh
O=C(Nc1nc(-c2ccccn2)cs1)c1cccc(S(=O)(=O)N2CCOCC2)c1,88*,34,21,30,22,26
COC(=O)C1CN(Cc2cn(Cc3ccc(F)cc3)nn2)CCS(=O)(=O)N1Cc1ccc(OC)cc1 (stereo unspecified),nt,27,nt,nt,nt,nt
O=c1[nH]cnc2c1ncn2[C@@H]1O[C@H](COS(=O)(=O)O)[C@@H](O)[C@H]1O,-12,7,-2,-13,-18,3
COc1ccc(/C=N/Nc2cc(C)nc3ccc(Br)cc23)cc1,93*,-10,-26,-5,-9,-2
O=C(NN=Cc1c(O)ccc2ccccc12)c1ccc2c(c1)OCO2,89*,7,74*,10,25,21
COC(=O)C1=C(C)N(Cc2ccccc2C(F)(F)F)C(=NCC2CC2)NC1c1cccc(F)c1 (stereo unspecified),nt,-1,nt,nt,nt,nt
CCc1noc(C)c1C(=O)N1CCN(CC(=O)OC)CC1,nt,-11,nt,nt,nt,nt

# Source: PubChem
